Test results from PubChem BioAssay (NCI).
This is part of a sample that, as a whole, favours compounds with a hit. Of some 83,000 tested, about 20% had one in any assay.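 96-well plates, one dose, 48 hours. Percent growth reported; active if below 10.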 The source made the active and inactive calls.

The compounds below were run on SF-539 CNS (assay: NCI-60 one-dose screen, 48 h (100 = growth as untreated, 0 = no growth, -100 = all killed)). Conditions: 10 µM unless noted.
In the case of `CC(=O)Oc1ccccc1C(=O)N=C1[Se]CCCN1C(=O)c1ccccc1OC(C)=O`, the growth is reported as -42.5% (active).
With `O=C1NC(=O)C(Cn2cnc3ccccc32)N1` (centres undefined) the growth was 96.4% (inactive).
With `O=C1CCC(C(=O)NCCNCCNC(=O)C2CCC(=O)N2)N1` (centres undefined) the growth was 102% (inactive).
With `COc1cccc(-c2nc(-c3ccc(NC(=O)c4ccccc4)cc3)[nH]c2-c2ccnc(Br)c2)c1` the growth was -5.94% (active).
With `Nc1cc2c(cc1Br)-c1cc(Cl)ccc1C2=O` the growth was 99.2% (inactive).
With `COc1cc2cc(Oc3ccc(NC(=O)Nc4cc(C(F)(F)F)cc(C(F)(F)F)c4)cc3)c(C)nc2cc1OCCN1CCOCC1` the growth was 38.5% (inactive).
`CCCCOc1nc2ccc(OC)cc2cc1-c1cc(-c2ccc(Cl)cc2)nc(-c2ccc(Cl)cc2)c1` was tested, and the growth was 98.3% (inactive).
For `COc1ccc(N2C(=O)C(Oc3ccccc3)C2c2ccc(C)cc2)cc1` (centres undefined), the growth was 98.6% (inactive).
With `CC(C)c1cc(C(C)C)c(S(=O)(=O)Oc2ccc(NC(=O)c3ccc(Cl)cc3)cc2)c(C(C)C)c1` the growth was 73.6% (inactive).
`COc1cc(C2CC(c3cccc(Br)c3)=NN2C(C)=O)cc(OC)c1OC` (centres undefined) was tested, and the growth was -5.96% (active).
With `Brc1ccc2[nH]cc(-c3nc(-c4c[nH]c5ccncc45)cs3)c2c1` the growth was -94.9% (active).
With `O=C(N/N=C/c1c(Cl)cccc1Cl)c1ccc(C(F)(F)F)nc1Nc1cccc(C(F)(F)F)c1` the growth was 1.63% (active).
In the case of `Cc1[nH]c(C(=O)Nc2ccc(C(=O)N3CCNCC3)cc2OC(C)C)c(Cl)c1Cl`, the growth is reported as 80.8% (inactive).
With `O=c1c2cc(F)cc(Cl)c2sc2c(NCCCNCCO)nc3ccccc3c12` the growth was 88.5% (inactive).
